TRHR PAM = TRH receptor (human) allosteric enhancement. P34981. 360,000 compounds, 0.66% hits. enhancement, % at 2 µM. AID 493056. TRHR cells, fluo-8 calcium fluorescence, EC20 TRH enhancement; in the data active = enhancement above about 30%; also: 0% is about no effect
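TRHR-expressing cells loaded with fluo-8 calcium dye were read kinetically (ex 480/em 530) during compound addition, then stimulated with an EC20 of TRH (10 nM final). Enhancement of the Gq-mediated intracellular calcium response was scored.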
D1 agonist = activates the human D1 dopamine receptor; HEK293 T-REx D1 cells, calcium flux, agonist mode; AID 504660; activation, % at 2 µM; P21728; 360,000 compounds, 1% hits; also: 0% is about no effect
Target sequence (P21728 whole entry, looked up): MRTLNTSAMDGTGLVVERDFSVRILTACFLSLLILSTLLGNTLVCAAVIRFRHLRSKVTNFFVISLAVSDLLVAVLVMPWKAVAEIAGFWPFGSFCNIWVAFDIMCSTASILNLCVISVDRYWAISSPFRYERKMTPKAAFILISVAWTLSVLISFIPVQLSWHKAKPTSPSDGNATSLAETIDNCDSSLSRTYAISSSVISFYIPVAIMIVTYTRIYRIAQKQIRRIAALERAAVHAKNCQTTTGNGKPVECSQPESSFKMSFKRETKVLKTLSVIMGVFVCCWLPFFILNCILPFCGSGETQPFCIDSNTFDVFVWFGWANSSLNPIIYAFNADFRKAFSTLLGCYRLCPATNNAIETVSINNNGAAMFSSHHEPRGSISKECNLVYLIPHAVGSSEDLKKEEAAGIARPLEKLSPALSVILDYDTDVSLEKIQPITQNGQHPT
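Tetracycline-induced HEK293 TREx D1 cells, force-coupled to calcium signalling, were dye-loaded with a no-wash calcium kit. Compound was pin-added after a 10 s baseline. Fluorescence was read kinetically at 1 cycle/s for 180 s, with calcium rises flagged as agonism.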
D1 antagonist = antagonists of human D1 dopamine receptor | 360,000 compounds, 3.2% hits | HEK293 TREx D1 cells, calcium flux, dopamine EC80; stronger effect = lower value | activity change, negative = inhibition, % at 10 µM | P21728; in the data active = activity change below about -30%; also: % is scaled to controls: 0 for no effect and ±100 for the full control effect
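Antagonism measured as reduced calcium response to an EC80 dopamine addition following 180 s compound pre-read; cells were inducible HEK293 Trex D1 plated overnight at 30 C, read kinetically at 1 cycle/sec.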
D1 potentiator = human D1 dopamine receptor positive modulation; P21728; HEK293 TREx D1 cells, calcium flux, dopamine EC20 potentiation; potentiation, % at 10 µM; 360,000 compounds, 0.036% hits; AID 504651; in the data active = potentiation above about 30%; also: 0% is about no effect
TRHR agonist = activates the human TRH receptor; activation, % at 2 µM; TRHR cells, calcium flux fluo-8, FDSS agonist mode; 360,000 compounds, 0.18% hits; AID 493084; also: 0% is about no effect
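Steps: seed TRHR cells overnight; add fluo-8 no-wash Ca dye, RT 30 min–1.5 h; record 10 s baseline; pin-transfer compounds; monitor fluorescence 1 cycle/s for the agonist window. Calcium increases flag candidate agonists.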
Numbers without * were called inactive; / = not tested or not shown; ! = not active in a repeat. Compounds with a hit are over-represented: about 4.7% of the library has one in this group of screens. Rule as the data show it, unless noted: active = activation above about 30%; inactive = the rest.

SMILES	TRHR PAM	D1 agonist	D1 antagonist	D1 potentiator	TRHR agonist
Cc1cccn2c(=O)c(/C=C(\C#N)S(=O)(=O)c3ccccc3)c(N3CCC(C(N)=O)CC3)nc12	-8	-1	-6	7	0
CCn1c(CNc2ccc(Cl)cc2)nnc1SCC(=O)OC1CCCCC1	-4	9	0	-4	0
Cc1cc(C)c(S(=O)(=O)c2ccc(C(C)(C)C)cc2)c(Cl)n1	9	34*	-27	-7	0
CCN(C(=O)COC(=O)Cc1coc2cc(C)ccc12)c1c(N)n(Cc2ccccc2)c(=O)[nH]c1=O	-1	2	8	/	0
S=C(NCCCc1ccccc1)NC1CCCCC1	-3	32*	-1	-5	2
Cc1nc(-c2ccccc2)sc1C(=O)CSc1ccc(Br)cc1	2	11	-36*	-2	2
COc1ccc2oc(-c3ccc(C)c(NC(=O)c4ccc(-c5ccccc5[N+](=O)[O-])o4)c3)nc2c1	9	1	-6	-2	4
CS(=O)(=O)N1CCN=C1SCc1ccccc1	32*	4	0	-2	0
Cc1cc(CSC(=N)N)c(CSC(=N)N)cc1C	-23	2	-95*	-3	1
Cc1nn(CC(=O)Nc2ccc3c(c2)nc(CCN2CCCCC2)n3C)c(=O)c2ccccc12	5	3	4	1	0
COc1ccc(NC(=O)CSc2nc(O)c(C/C=C/c3ccccc3)c(=O)[nH]2)cc1	5	-2	-27	0	0
O=C(C1CCN(S(=O)(=O)c2ccccc2)CC1)N1CCc2ccccc21	60*	333*	8	-2	247*
Cc1cc(C)cc(OCCSc2nc3ccc(NC(=O)COc4ccccc4)cc3s2)c1	8	15	-1	0	1
CCNc1nc2c(c(=O)n(Cc3ccccc3)c(=O)n2C)n1Cc1ccccc1	39*	2	-3	1	0
CSc1ccccc1C(=O)Nc1ccc(S(=O)(=O)NC2=NCCCCC2)cc1	-6	0	23	-3	-1
O=C(CNCCc1ccc(Cl)cc1)Nc1ccc(C(=O)N2CCCCC2)cc1	-2	34*	-16	-11	1
CCOc1ccccc1CNC(=O)C1CCN(c2nc3ccccc3nc2C(F)(F)F)CC1	8	1	-14	-1	0
CC(C)(C)OC(=O)NCCc1nnc(SCc2ccccc2Cl)o1	2	5	-30*	-5	0
CCCN(C(=O)c1ccc2c(SCC(=O)O)c3c(nc2c1)CCC3)c1cccc(C)c1	-5	0	-39*	-5	0
Cc1c(C)c2ccc(Oc3ccc([N+](=O)[O-])cc3C(F)(F)F)c(C)c2oc1=O	-1	3	-33*	-4	0
COc1ccc(OC)c(N/C(=N/C(=S)Nc2ccccc2)Nc2nc(C)cc(C)n2)c1	3	2	-31*	-8	0
CCc1ccc(NC(=O)c2nnn(Cc3cccc(C(F)(F)F)c3)c2N)cc1	3	4	-7	0	-1
COc1ccc(CNC(=O)CN2C(=O)CCn3nc(-c4ccccc4)cc32)c(OC)c1	13	0	1	0	0
CCN(CC)C(=O)CSc1nc(N)c(C(=O)Nc2ccc(OC)cc2)s1	6	3	-32*	-1	0
COc1ccccc1-c1noc(-c2ccccc2C(=O)NCC2CCCO2)n1 (stereo unspecified)	9	0	1	-5	0
SMILES	TRHR PAM	D1 agonist	D1 antagonist	D1 potentiator	TRHR agonist
Cc1ccc(C)c(S(=O)(=O)NCc2ccncc2)c1	15	11	-43*	-11	-3
COC(=O)CSc1nc2sc3c(c2c(=O)n1-c1ccc(OC)cc1)CCN(C)C3	33*	2	3	2	2
CCOc1ccccc1N1CC(c2nc3ccccc3n2CCOc2ccccc2OC)CC1=O (stereo unspecified)	-9	29	2	1	3
Cc1nn(CC(=O)NCc2ccc(Cl)cc2)c(=O)c2cc3sccc3n12	-2	-1	-2	0	0
CCc1ccc2c(CN(C)Cc3ccccc3OC)cc(=O)oc2c1	0	3	-31*	-6	-1
Cc1cccc(NS(=O)(=O)c2ccc3c(c2)CCN3C(=O)C2CCC2)c1	-2	9	-25	0	-1
Cc1ccc(NC(=O)c2ccn(C)n2)c(Br)c1	2	1	-5	0	1
O=C(NCc1ccc(N2CCCC2=O)cc1)c1cc(COc2c(F)cccc2F)on1	0	18	-32*	-6	0
Cc1ccc(C)c(NC(=O)CSc2nnc(CCCCCNC(=O)OC(C)(C)C)o2)c1	13	36*	-17	-1	-1
COc1cccc(C(=O)NCC(c2ccc(N(C)C)cc2)N2CCc3ccccc32)c1 (stereo unspecified)	5	2	-4	0	-1
COc1ccc(C2OCC3(CO2)SC(=O)NC3=O)cc1 (stereo unspecified)	-2	3	-38*	-14	0
Cc1noc(C)c1C(=O)OCC(=O)N(C)C1CCS(=O)(=O)C1 (stereo unspecified)	2	4	-80*	-2	0
C=CCOc1ccccc1CNCCc1ccc(S(N)(=O)=O)cc1	5	9	-10	2	0
N#Cc1c(C(F)(F)F)cc(-c2ccc(F)cc2)nc1SCC(=O)O	18	4	-2	-4	0
CCOc1ccc(C(=O)NCc2nc3cccnc3n2Cc2cccc(OC)c2)cc1	-3	-1	8	-3	0
N#C/C(=C/c1ccc(N2CCCCC2)o1)C(=O)Nc1ccc(Cl)cc1	0	420*	-3	-18	165*
CCCCCCN(CCCCCC)C(=O)Cc1c(-c2ccc(F)cc2)[nH]c2ccccc12	8	-1	-61*	-7	0
Cc1cc(C)cc(-n2ccn(Cc3ccccc3C)c(=O)c2=O)c1	8	10	2	-4	0
Cc1ccc2c(c1)-c1nc(-c3ccc(Cl)cc3)cc(-c3coc4ccccc4c3=O)c1CO2	0	-1	8	2	-3
CCc1ccc(NCc2cc3cc4c(cc3n(CC(=O)Nc3ccccc3Cl)c2=O)OCO4)cc1	-7	66*	-18	-2	29
COc1ccc(NC(=O)COc2ccc(-c3nn(C)c(=O)c4ccccc34)cc2)cc1	-3	3	-40*!	-4	2
COc1cccc(N2CCN(c3ncnc4c3nc3n4CCCCC3)CC2)c1	-5	6	-14	0	-1
